Here are results for 7 molecules from PubChem BioAssay (NCI).

What all share (assay): NCI-60 one-dose screen, 48 h (100 = growth as untreated, 0 = no growth, -100 = all killed)
Common to all, as to details: 10 µM unless noted

Assay [1] concerns SK-MEL-2 melanoma.
In assay [2] the test system is EKVX NSCLC.
The test system of assay [3] is SN12C renal.
Assay [4] deals with UO-31 renal.
The test system of assay [5] is TK-10 renal.
In assay [6] the test system is ACHN renal.
Assay [7] concerns CAKI-1 renal.
Assay [8] deals with A498 renal.
The test system of assay [9] is CCRF-CEM leukemia.
The test system of assay [10] is MOLT-4 leukemia.
Assay [11] deals with SR leukemia.
Assay [12] has as its system RPMI-8226 leukemia.
In assay [13] the test system is OVCAR-8 ovarian.
The subject of assay [14] is OVCAR-5 ovarian.
Assay [15] deals with OVCAR-4 ovarian.
In assay [16] the test system is SK-OV-3 ovarian.
Assay [17] deals with IGROV1 ovarian.
The test system of assay [18] is OVCAR-3 ovarian.
The subject of assay [19] is HS 578T breast.
Assay [20] has as its system NCI/ADR-RES ovarian.

“And” between values parts separate entries of the source, which are not always exact repeats. Equal entries are not always repeated. The panel holds about 83,000 compounds, 20% with a hit somewhere; the sample as a whole holds those more often.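 Single-concentration screen, 48 h exposure, 96-well plates. Endpoint: percent growth. Below 10 = active.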 Values without a mark were called inactive. The source made the active and inactive calls.

Regarding `CSc1ccc(OCc2nc3ccccc3n2-c2cccc(NS(C)(=O)=O)c2)cc1`, the growth was 104% and 107% in [1]; 103% and 81.3% in assay [2]; 118% and 96.6% in assay [3]; 59.5% and 78.4% in [4]; 118% and 128% in assay [5]; 90.8% and 94.9% in assay [6]. In addition, the growth is 76.7% and 85% in assay [7]; 137% and 153% in assay [8]; 96.7% and 98.6% in assay [9]; 96.7% and 97.4% in assay [10]; 82.6% and 89.5% in assay [11]; 93.7% and 91.1% in assay [12]. The growth in assay [13] is 99.5% and 88.4%; in assay [14], 130% and 117%; in assay [15], 93.8% and 69.4%; in assay [16] it was 110% and 83.5%; in assay [17], 95.3% and 82.8%; in assay [18], 118%. The growth is 80.9% and 65% in assay [19]; 96.5% and 79.7% in assay [20].
`CN(C)c1nc(NCCNS(=O)(=O)c2ccc(C3=Nc4c(N)nc(N)nc4NC(c4ccc(Cl)cc4)C3)cc2)nc(N2CCOCC2)n1` (stereo not given): the growth was 98.5% in [1]; 37.6% in assay [2]; 37% in assay [3]; 59.9% in assay [4]; 86.8% in assay [5]; 69.2% in assay [6]. For the same molecule, the growth in assay [7] is 41.7%; in assay [8], 108%; in [9] it was 17.3%; in [10], 13.9%; in assay [11], 31.9%; in assay [12], 21.4%. Further, the growth in assay [13] was 64.3%; in [14], 82.7%; in [15], 66.9%; in assay [16], 75.9%; in [17] it was 45%; in assay [18], 65.5%. Besides, the figures for the growth in [19] and in [20] were 45.2% and 85.7%, respectively.
With `O=C(NNC(=S)NCCc1ccccc1)c1ccc(OCc2nc3ccc(Cl)cc3[nH]2)cc1`, the growth in assay [1] is 71.6%; in assay [2], 66.1%; in assay [3] it was 73.1%; in [4] it was 54.1%; in assay [5] it was 83.8%; in assay [6] it was 81.1%. Also, the growth in assay [7] was 79.9%; in [8], 166%; in assay [9], 58.9%; in [10] it was 39.7%; in assay [11], 54.2%; in assay [12], 49.1%. Moreover, the growth in [13] is 86.2%; in assay [14], 113%; in assay [15], 49.7%; in [16], 102%; in [17], 80.3%; in assay [18] it was 68.2%. The growth in assay [19] is 81.2%; in [20] it was 93.9%.
In the case of `COc1cc(C2CC(c3ccc(S(=O)(=O)NCCNc4nc(N(C)C)nc(N5CCOCC5)n4)cc3)=Nc3c(N)nc(N)nc3N2)cc(OC)c1OC` (stereo not given), the growth in assay [1] is 108%; in assay [2] it was 75.4%; in assay [3], 86.5%; in [4], 80.5%; in assay [5], 107%; in assay [6], 94.6%. The growth in assay [7] was 88.4%; in [8], 79%; in assay [9], 99.3%; in assay [10], 89.3%; in [11] it was 93.3%; in assay [12], 84.9%. Also, the growth in assay [13] is 103%; in assay [14], 93.4%; in assay [15] it was 95.1%; in assay [16], 115%; in [17], 105%; in [18], 105%. The figures for the growth in assay [19] and in assay [20] were 76.6% and 92.8%, respectively.
For the molecule `O=C(Cc1c(-c2cccc([N+](=O)[O-])c2)n(-c2ncnc3c2c(-c2ccccc2)c(-c2ccccc2)n3Cc2ccccc2)[nH]c1=O)c1ccc(Cl)c(Cl)c1`, the growth in assay [1] is 1.5% (active); in assay [2], 11.1%; in [3], 38.5%; in [4], 39.8%; in assay [5], 59%; in assay [6], 40.4%. Further, the growth in assay [7] was 21.1%; in assay [8], 70.3%; in assay [9], 51.3%; in assay [10] it was 41.9%; in assay [11] it was 59.8%; in assay [12], 12.6%. Further, the growth in assay [13] was 34.3%; in assay [14], 66.8%; in assay [15], 31.6%; in assay [16], 72.2%; in assay [17], 33.8%; in assay [18], 46.5%. Further, the growth in assay [19] is 20.2%; in [20], 51.6%.
Regarding `Cc1ccccc1Nc1nnc(-c2c[nH]c3ccccc23)o1`, the growth in assay [1] is -10.8% (active); in assay [2] it was 20.1%; in [3], 33.8%; in assay [4] it was 33.8%; in assay [5] it was 60.2%; in [6], 39.5%. The growth in assay [7] was 29.4%; in assay [8] it was 101%; in assay [9], 10.5%; in assay [10], 9.88% (active); in assay [11], 15.5%; in assay [12] it was 7.25% (active). Besides, the growth in [13] was 18.9%; in [14], 33.4%; in assay [15], 79.9%; in assay [16], 17.6%; in assay [17], 20.8%; in assay [18], 7.3% (active). Further, the growth in [19] was -2.08% (active); in assay [20], -20.2% (active).
`N/C(=N\c1nc2ccccc2s1)NC(=O)Nc1ccccc1F`: the growth in assay [1] is 11%; in assay [2], 37%; in [3], 26.4%; in assay [4], 34.3%; in assay [5] it was 38.4%; in assay [6] it was 47.8%. Also, the growth is 18.6% in [7]; 78.4% in assay [8]; 5.96% (active) in assay [9]; 21.1% in assay [10]; 20.8% in [11]; 15.8% in [12]. The growth in [13] is 10.6%; in assay [14], 31.4%; in assay [15] it was 49.6%; in assay [16] it was -1.47% (active); in [17] it was 37.5%; in [18] it was 7.03% (active). For the same molecule, the growth in [19] was 7.56% (active); in assay [20] it was -14.8% (active).
